The campaign covered roughly 360,000 compounds. About 290 (0.081%) were called active. Entries that show only a call come without a potency. This is one part of a sample in which actives are shown more often than they occur. Calls come from the whole dose curve; as a rule, active = well fitted activation curve with a large enough effect; inconclusive = small, poorly fitted or top-dose-only effect; inactive = no such curve, though single readings can be large or run the other way.
target: Rap guanine nucleotide exchange factor 4 (Homo sapiens) (UniProt Q8WZA2); experiment: qHTS for Agonist of cAMP-regulated guanine nucleotide exchange factor 4 (EPAC2): primary screen; conditions: biochemical qHTS; Potency: EPAC2 activation; series mostly up to 154 µM; note: nearly all actives have a fitted effect of over 50% in size
Sequence (Q8WZA2 whole entry, looked up): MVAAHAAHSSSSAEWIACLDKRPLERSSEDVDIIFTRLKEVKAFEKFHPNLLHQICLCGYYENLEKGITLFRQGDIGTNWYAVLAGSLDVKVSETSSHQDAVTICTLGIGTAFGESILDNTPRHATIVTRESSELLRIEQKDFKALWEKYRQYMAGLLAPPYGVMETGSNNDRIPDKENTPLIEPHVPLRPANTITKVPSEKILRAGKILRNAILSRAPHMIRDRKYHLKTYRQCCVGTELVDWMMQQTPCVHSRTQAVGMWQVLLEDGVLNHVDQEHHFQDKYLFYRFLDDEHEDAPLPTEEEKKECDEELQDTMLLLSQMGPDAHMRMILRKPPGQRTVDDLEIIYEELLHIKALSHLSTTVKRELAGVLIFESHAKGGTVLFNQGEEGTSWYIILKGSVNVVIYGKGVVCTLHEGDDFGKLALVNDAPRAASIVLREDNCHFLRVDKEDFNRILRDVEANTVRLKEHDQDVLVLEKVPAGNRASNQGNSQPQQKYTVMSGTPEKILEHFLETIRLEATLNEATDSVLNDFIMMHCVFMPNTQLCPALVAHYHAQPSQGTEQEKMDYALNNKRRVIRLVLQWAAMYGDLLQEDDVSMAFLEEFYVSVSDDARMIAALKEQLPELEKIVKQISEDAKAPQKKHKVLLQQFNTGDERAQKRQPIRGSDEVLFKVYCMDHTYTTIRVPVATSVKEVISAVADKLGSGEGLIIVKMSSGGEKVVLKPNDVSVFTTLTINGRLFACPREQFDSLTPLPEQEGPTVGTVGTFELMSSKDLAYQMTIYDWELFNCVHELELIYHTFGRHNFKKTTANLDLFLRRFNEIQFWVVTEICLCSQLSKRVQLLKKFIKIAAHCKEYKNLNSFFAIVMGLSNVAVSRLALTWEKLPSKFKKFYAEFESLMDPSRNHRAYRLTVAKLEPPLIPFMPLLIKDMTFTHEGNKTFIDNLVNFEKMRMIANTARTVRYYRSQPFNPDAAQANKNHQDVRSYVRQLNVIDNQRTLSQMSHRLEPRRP
Source text: In multi-cellular eukaryotic organisms, the effects of cAMP are transduced by two ubiquitously-expressed intracellular cAMP receptors, the classic protein kinase A/cAMP-dependent protein kinase (PKA/cAPK) and the more recently discovered exchange protein directly activated by cAMP/cAMP-regulated guanine nucleotide exchange factor (EPAC/cAMP-GEF). Both PKA and EPAC are ubiquitously expressed in all tissues, and an increase in intracellular cAMP levels will lead to the activation of both PKA and EPAC. Therefore, careful dissections of the individual role and relative contribution of EPAC and PKA within the overall cAMP signaling in various model systems are critical for further elucidating the mechanism of cAMP signaling. To date no EPAC-specific antagonists and agonist, as well as isoform-specific agonists have been reported, and developing EPAC-specific pharmacological probes to determine the physiological functions that EPAC play in the overall cAMP-mediated signaling remains a major challenge within the research field. Furthermore, identified regulators of EPAC may lead to new mechanism-based therapeutic strategies specifically targeting the EPAC / cAMP-signaling components as EPAC has been implicated to play important roles in major human pathological conditions such as diabetes, heart disease, and cancer.
This qHTS will be used to screen the Molecular Libraries Small Molecule Repository (MLSMR) as a concentration-titration series using the NCGC unique quantitative screening (qHTS) platform to find activators for EPAC2. In addition, this assay will also be used as a counterscreen for the EPAC1 qHTS. This fluorescent based assay is developed and validated for EPAC2 that measures exchange using EPAC effector Rap1 complex with BODIPY-GDP, a GDP analog with a tethered fluorophores. Activators are identified by monitoring the change in fluorescence signal as the exchanged free BODIPY-GDP has a reduced fluorescence compared to Rap1-bound BODIPY-GDP. […] in signal (activation) is the desired outcome for the EPAC2 agonist while no activity in this assay is desired for the EPAC1 agonist counterscreen.
[1] de Rooij, J., Zwartkruis, F. J., Verheijen, M. H., Cool, R. H., Nijman, S. M., Wittinghofer, A., and Bos, J.L. (1998) Nature 396, 474-477
[2] Kawasaki, H., Springett, G. M., Mochizuki, N., Toki, S., Nakaya, M., Matsuda, M., Housman, D. E., and Graybiel, A. M. (1998) Science 282, 2275-2279
NIH Chemical Genomics Center [NCGC]
NIH Molecular Libraries Probe Centers Network [MLPCN]
Assay Submitter (PI): Xiaodong Cheng, The University of Texas, Medical Branch
Briefly, three uL of reagents (100 nM EPAC2, 250 nM RAP1B-BODIPY-GDP, 50 uM GDP) were dispensed into a 1536-well Greiner black solid-bottom medium binding assay plate. Controls and test compounds (23 nL) were transferred to the plate via a Kalypsys pin tool equipped with a 1536-pin array. The plates were centrifuged at 1,000 rpm for 15 seconds followed by 5 minute incubation at room temperature. The assay plates were read at 5 minute intervals for 30 minutes in the ViewLux plate reader using 480nm excitation and 540nm emission filters. The results were normalized to the agonist positive control of 6.5 mM cAMP.
Potency is the fitted concentration of half-maximal effect.

SMILES	Potency
CC(=O)c1ccc(OC(NC(=O)Cc2ccccc2)C(Cl)(Cl)Cl)cc1 (stereo not given)	inactive
CC1C(=O)OC2CCN3CC=C(COC(=O)C(C)(O)C1(C)O)C23 (stereo not given)	inactive
CSC1=NP(=S)(SC)N(C)c2nc3n(c21)CCC3 (stereo not given)	inactive
COc1cccc(N2C(=O)NC(=O)/C(=C\c3cn(C)c4ccccc34)C2=O)c1	100 µM (active)
CCc1nc2ccccc2c(=O)n1-c1cccc(OC)c1	inactive

— PubChem BioAssay AID720711 (National Center for Advancing Translational Sciences (NCATS), 2013)
